Assay results: the OligoGym collection

Molecular target: ARIH1
Test: pooled miR-30 sensor sort-seq; sequence = guide strand
Conditions: shRNA
Further: reference of the scale not given here.

| Sequence | sensor-assay potency score (higher = more potent) |
| --- | --- |
| TTAGGGTAGTTCAAGTAGCAGA | -0.412 |
| TTGTCTTGTACTTTCTGCTTTA | -0.218 |
| TTAACAGTCGATTGCACTCTAC | -0.996 |
| TAGCGGTTACAGTTGTACCAGG | -0.854 |
| TTGGACTTTAACAACATGGTGG | 0.0155 |
| TTAACCACTTACATTTAACAGG | -0.703 |
| TACTTTCTGCTTTATATCCTGC | 0.014 |
| TTACAGTAGAACAGGTACCTCT | -0.0917 |

Molecular target: ARL3
Test: as above
Conditions: shRNA

| Sequence | sensor-assay potency score (higher = more potent) |
| --- | --- |
| TTTTTCTGTCTGCACTGTCGAT | -0.887 |
| TTAGTTTTTCTTCCTCCAGTAA | -0.387 |
| TAAGAATATCGGTATTTTCAAA | -1.26 |
| TTCAGATGCAAGCTGCTTCAGA | -0.224 |
| AATTCTTCCAGTATGGTCTGAT | 0.17 |
| TTTGATGTTGAAACCCTGTGTA | 0.537 |
| TGATTGTACACTTTTGATGTTG | -0.736 |
| AACCTTGTGATTGTACACTTTT | -0.441 |
| TTGTGATTGTACACTTTTGATG | -1.36 |
| TTGATGTTGAAACCCTGTGTAG | -0.924 |
| AATCTTTTTCTGTCTGCACTGT | -0.19 |
| TTGTACACTTTTGATGTTGAAA | -1.03 |
| TTGACATTTTTGCAGACCCAGT | -1.64 |
| TCTGGTGCACTTTTCAACTTGC | 0.321 |
| ATACATTCAGTTTAAAACCTTG | -0.514 |
| TTACATATATAAGAATATCGGT | -0.321 |
| TTTTCTGTCTGCACTGTCGATT | -0.243 |
| TAATTCTTCCAGTATGGTCTGA | 0.485 |
| TTCAGAAGAGTGGTCTTGCCAG | -0.492 |
| TTTTCAAAATAATTCTTCCAGT | -0.927 |
| TACATATATAAGAATATCGGTA | -0.522 |
| TTCAGTTTAAAACCTTGTGATT | -1.5 |
| TTTTGATGTTGAAACCCTGTGT | 0.456 |

Molecular target: ARL4D
Test: as above
Conditions: shRNA

| Sequence | sensor-assay potency score (higher = more potent) |
| --- | --- |
| TTTGGTGGGGACACTCTGGACA | -0.71 |
| AAGAGCGCCACAGTGGTCGCAG | -0.161 |
| TTGCACATGAGTGAGAGTGGCG | -0.774 |
| TTCGGTGCAACTCCACCTTGGC | 0.0163 |
| AACTCCTTGAACTTGAGGCGGT | -0.138 |
| ATTCGGTGCAACTCCACCTTGG | -0.512 |
| AGACCGTCCACAGCGCTGCAGC | -1.79 |
| AAACTCCTTGAACTTGAGGCGG | -0.934 |
| ACAAACACTAGACCGTCTGTCC | -0.415 |
